# Bioassay records (PubChem BioAssay)
# POLH inh = blocks human DNA polymerase eta activity; recombinant Pol eta, fluorescent DNA replication assay; Potency, µM (top dose mostly 114 µM), hits mostly inhibitors; hit rate 1.2% among 390,000; Q9Y253
#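 Pol eta (10 nM) was preincubated with compounds for 15 min at room temperature, after which fluorescent replication substrate (50 nM final) was added to start the reaction. Fluorescence was read kinetically at 0 and 10 min.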
# Pol kappa inh = DNA polymerase kappa (human) inhibition; purified Pol kappa, fluorescent DNA synthesis assay, 10 min; Potency, µM (series often up to 107 µM), hits mostly inhibitors; hit rate 0.53% among 400,000; Q9UBT6
# Target sequence (Q9UBT6 whole entry, looked up): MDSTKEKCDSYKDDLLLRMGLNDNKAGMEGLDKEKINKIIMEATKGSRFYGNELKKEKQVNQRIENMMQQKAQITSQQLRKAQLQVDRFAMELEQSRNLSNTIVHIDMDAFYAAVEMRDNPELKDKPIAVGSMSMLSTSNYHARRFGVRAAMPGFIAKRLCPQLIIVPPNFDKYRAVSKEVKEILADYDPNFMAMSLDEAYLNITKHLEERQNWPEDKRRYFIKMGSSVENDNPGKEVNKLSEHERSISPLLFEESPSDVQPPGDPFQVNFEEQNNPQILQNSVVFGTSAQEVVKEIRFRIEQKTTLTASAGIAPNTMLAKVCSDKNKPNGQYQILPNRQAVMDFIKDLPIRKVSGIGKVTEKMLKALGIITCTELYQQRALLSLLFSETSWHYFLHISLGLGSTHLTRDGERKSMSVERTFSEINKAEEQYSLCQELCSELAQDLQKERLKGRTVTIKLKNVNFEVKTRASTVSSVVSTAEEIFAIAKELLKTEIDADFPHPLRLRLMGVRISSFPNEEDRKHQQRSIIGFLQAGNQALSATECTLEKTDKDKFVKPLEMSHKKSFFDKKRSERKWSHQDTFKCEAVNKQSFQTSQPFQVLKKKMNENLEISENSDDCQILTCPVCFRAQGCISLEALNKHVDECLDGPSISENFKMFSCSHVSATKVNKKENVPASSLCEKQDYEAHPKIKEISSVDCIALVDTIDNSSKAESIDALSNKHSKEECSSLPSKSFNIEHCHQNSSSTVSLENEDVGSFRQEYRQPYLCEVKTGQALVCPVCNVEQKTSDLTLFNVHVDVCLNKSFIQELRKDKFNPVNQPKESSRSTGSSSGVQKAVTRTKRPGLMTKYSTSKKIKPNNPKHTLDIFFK
#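 10 nM Pol kappa preincubated 15 min at room temperature with compounds, then reaction started with substrate at 50 nM final. Fluorescence read kinetically at 0 and 10 min; buffer-only wells served as negative control.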
# FEN1 inhibitor = inhibitors of human flap endonuclease 1 | Potency, µM (titrated, usually from 114 µM), actives largely listed as inhibitors | AID 588795 | Recombinant FEN1 flap cleavage, fluorescence, 15 min | hit rate 0.35% among 390,000; further: nearly all actives have a fitted effect of over 65% in size
#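 In this screen, 50 nM flap DNA substrate was added to 10 nM FEN1 pretreated with compound for 15 min at room temperature; cleavage was followed with reads at 0 and 15 min, and Hill fitting gave concentration–response parameters.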
# POLB inh = inhibitors of human DNA polymerase beta | Pol beta primer extension/strand displacement, fluorescence kinetic | hit rate 1.3% among 340,000 | Potency, µM (titrated, usually from 114 µM), most hits filed as inhibitors | P06746
#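 Enzyme-only controls used 10 nM Pol beta; buffer lacking enzyme served as negative control. Compound preincubated 15 min, then 50 nM substrate added; 0 and 10 min reads at room temperature.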
# PGK inhibitor = T. brucei PGK inhibition | PGK/GAPDH coupled, Kinase-Glo luminescence, 60 min | P07378 | Potency, µM (series often up to 57.5 µM), usual class: inhibitors | hit rate 0.043% among 380,000; further: nearly all actives have a fitted effect of over 60% in size
#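 Luminescent ATP detection (Kinase-Glo Plus) follows a 60-minute room-temperature incubation, with wells lacking PGK as controls. Buffer: 100 mM TEA (pH 7.6), 5 mM MgCl2, 0.01% Tween-20. Coupling enzyme GAPDH (100 nM final) supplies unstable 1,3-BPG in-well.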
# POLI inh = blocks human DNA polymerase iota activity; Q9UNA4; Pol iota fluorescent replication assay, 10 min; Potency, µM (highest dose often 115 µM), hits mostly inhibitors; AID 588590; hit rate 1% among 390,000
#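 Fluorescent replication assay read twice, at 0 min and 10 min after adding 50 nM (final) substrate. Enzyme (10 nM) and compounds were first incubated 15 min at room temperature; enzyme-free buffer wells were negative controls.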
# A number is an active result; – = inactive; ? = inconclusive; · = no result shown. Sampled rows, rich in hits. Any-hit rate of the full collection: about 2.4%. The call rests on the fitted dose curve; in most records, active means well fitted curve in the direction sought with a large enough effect; inconclusive means small, poorly fitted or top-dose-only effect, or another doubt; inactive means no such curve, though single readings can be large; an effect the other way counts as inactive or inconclusive.
SMILES,POLH inh,Pol kappa inh,FEN1 inhibitor,POLB inh,PGK inhibitor,POLI inh
COc1ccc(-c2cc(=O)[nH][nH]2)cc1OC,–,–,–,–,–,1.3µM
Cc1cccc(N2CCN(C(=O)c3cnn(-c4ccccc4)c3C3CCN(C(=O)OC(C)(C)C)CC3)CC2)c1C,–,–,–,–,–,–
CS(=O)(=O)c1ccc(C(=O)OCC(=O)NC23CC4CC(CC(C4)C2)C3)cc1[N+](=O)[O-],15.8µM,–,–,–,–,22.4µM
COc1cccc(C(=O)NCC2CCN(c3ccc(S(=O)(=O)N4CCOCC4)cc3)CC2)c1,–,–,–,40µM,–,–
Cc1ccc2c(c1)c1c(c(=O)n(-c3ccccc3C)c(=O)n1Cc1cccc(F)c1)n2C,–,–,–,–,–,–
CCCOc1ccc(/C=N/NC(=O)CSc2ccccn2)cc1OC,–,–,–,79.4µM,–,–
C#CCOCCOCCOCCNc1nc(N2CCN(C(=O)CCCCCCCCCCNC(=O)[C@@H](CCSC)n3cc(CCO)nn3)CC2)nc(N2CCN(C(=O)CCCCCCCCCCNC(=O)[C@H]([C@@H](C)CC)n3cc(CCCCN=C(N)N)nn3)CC2)n1,79µM,–,22µM,·,–,?
COc1cc2c(NC3CCN(C)CC3)nc(N3CCCN(C)CC3)nc2cc1OCCOCCN1CCCC1,·,–,20µM,·,·,–
CC1CCc2cc(F)cc3c2N1C(=O)C(C(=O)Nc1cnccn1)C3=O (configuration not stated),·,–,–,·,·,–
COc1ccc2c3c(cccc13)N(C)N=C2C,?,–,–,–,–,3.16µM
O=C1SCCN1N=Cc1ccc([N+](=O)[O-])o1,–,–,–,·,–,?
O=C(Nc1ccccc1)c1ccc2nc(-c3ccco3)c(-c3ccco3)nc2c1,?,44.7µM,?,20µM,–,39.8µM
Cn1cccc1C(=O)N1CCC[C@@]2(CCN(Cc3ccccc3)C2)C1,·,–,·,·,·,·
COc1ccc(OC)c2c1C(=O)c1ccccc1C2=O,–,–,?,–,–,?
CCN(CC)/[N+]([O-])=N/OCOC(=O)c1ccccc1OC(C)=O,·,–,–,·,·,–
CCN1C(=O)C2(C(C#N)=C(N)Oc3cc(C)oc(=O)c32)c2ccccc21 (configuration not stated),–,–,–,–,–,–
COc1cc(/C=C(\C#N)C(=O)N2CCOCC2)cc(Br)c1O,–,–,–,–,·,–
CCOC(=O)c1c(NC(C)=O)sc2c(OCC(O)CNC(C)(C)C)c(Br)ccc12 (configuration not stated),–,–,22µM,–,·,?
Cc1noc(C)c1-c1cc(NCc2cccs2)ncn1,·,–,·,·,·,·
CC(=O)Nc1cc(OC(C)=O)c2nonc2c1OC(C)=O,50µM,–,–,–,–,0.79µM
O=C1C(C=Nc2ccccc2O)=C(O)c2ccccc21,–,–,–,35.5µM,–,–
Cc1ccc(C(=O)OCc2nc3ccsc3c(=O)[nH]2)o1,–,–,–,·,–,?
O=S(=O)(c1cccc(Cl)c1)N1CCN(c2nc(-c3cccs3)nc3ccccc23)CC1,·,–,–,·,·,–
COc1ccc2nnc(-c3ccccc3)n2n1,–,–,–,–,–,89µM
CCN(c1cc(C)cc(C)c1)S(=O)(=O)c1nnc(NC(=O)c2ccccc2C)s1,–,–,–,–,–,–
SMILES,POLH inh,Pol kappa inh,FEN1 inhibitor,POLB inh,PGK inhibitor,POLI inh
O=c1c(C(c2ccccc2)c2c(O)sc3ccccc3c2=O)c(O)sc2ccccc12,–,–,–,32µM,–,–
COCCCn1c(SCC(=O)OC2CCCCC2)nnc1-c1cccs1,–,–,–,–,–,100µM
CCOc1ccc(CNC(=O)c2ccc(Sc3ccc(C)cc3)c(N)c2)cc1OC,–,–,–,–,–,–
Cc1cccc(C(=O)N2CCc3cc(CNC(=O)c4cc5ccccc5[nH]4)ccc32)c1,–,–,–,–,–,–
COc1cc(Cl)c(S(=O)(=O)NCCc2c(C)[nH]c3c(C)cccc23)cc1Cl,–,–,–,–,–,–
COc1ccc(C2C(C#N)=C(N)Oc3cc(C)n(Cc4ccco4)c(=O)c32)cc1 (configuration not stated),–,32µM,?,?,–,14µM
Nc1nc(NCc2ccc(Cl)cc2)c2[nH]cnc2n1,·,–,–,·,·,–
Cc1ccc(NC(=O)CSCC(=O)Nc2ncc3c(n2)CC(c2ccco2)CC3=O)cc1 (configuration not stated),?,?,–,?,–,28.2µM
